Reference: PubChem BioAssay (NCI)
The panel holds about 83,000 compounds, 20% with a hit somewhere; the sample as a whole holds those more often.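 Values shown are percent growth following 48 h exposure of cells in 96-well plates to a single concentration of compound; below 10 was considered active.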 Calls of active or inactive are those of the source.

How the values were obtained:
Assay in all cases: NCI-60 one-dose screen, 48 h (100 = growth as untreated, 0 = no growth, -100 = all killed)
SK-MEL-2 melanoma = conditions: 10 µM unless noted
SN12C renal = conditions: 10 µM unless noted
UO-31 renal = conditions: 10 µM unless noted
TK-10 renal = conditions: 10 µM unless noted
CAKI-1 renal = conditions: 10 µM unless noted
A498 renal = conditions: 10 µM
HL-60(TB) leukemia = conditions: 10 µM unless noted
CCRF-CEM leukemia = conditions: 10 µM unless noted
ACHN renal = conditions: 10 µM unless noted
EKVX NSCLC = conditions: 10 µM unless noted

Measured: growth

COc1ccc(O)c(CNC(=O)CN2CCCC2=O)c1
inactive: SK-MEL-2 melanoma 103% | SN12C renal 97.6% | UO-31 renal 98.7% | TK-10 renal 105% | CAKI-1 renal 97.4% | A498 renal 93.6% | HL-60(TB) leukemia 142% | CCRF-CEM leukemia 26.4%

COc1ccc(C2=N[C@@H](Cc3ccccc3)C(=O)Nc3ccsc32)cc1
inactive: SN12C renal 54.3% | UO-31 renal 57% | TK-10 renal 70.3% | ACHN renal 55.7% | A498 renal 35.8% | CCRF-CEM leukemia 32.1%
active: SK-MEL-2 melanoma -4.24% | HL-60(TB) leukemia 8.11%

COC(=O)C1CCC(NC(=O)c2csc([C@@H](C[C@H](C(C)C)N(C)C(=O)[C@@H](NC(=O)[C@H]3CCCCN3C)C(C)C)OC(C)=O)n2)CC1 (some centres not stated)
active: A498 renal -6.6% | HL-60(TB) leukemia -21.8%
inactive: SK-MEL-2 melanoma 28.6% | SN12C renal 28.7% | UO-31 renal 60.8% | TK-10 renal 63.1% | ACHN renal 23.8% | CCRF-CEM leukemia 13%

CN1CC(=O)N(O)C1(C)c1cccnc1 (configuration not stated)
inactive: SK-MEL-2 melanoma 94.6% | SN12C renal 101% | UO-31 renal 87.5% | TK-10 renal 97.7% | ACHN renal 102% | CAKI-1 renal 95.2% | A498 renal 97.2% | HL-60(TB) leukemia 92.2% | CCRF-CEM leukemia 106%

O=[N+]([O-])/C=C\c1ccc(Cl)c(Cl)c1
inactive: SK-MEL-2 melanoma 84% | SN12C renal 77.5% | UO-31 renal 35.4% | TK-10 renal 82.7% | ACHN renal 78.4% | CAKI-1 renal 84.7% | HL-60(TB) leukemia 34.6% | CCRF-CEM leukemia 33.6%

COc1ccc(/C=C\c2cc(OC)c(OC)c(OC)c2)c(NS(=O)(=O)c2ccc(Cl)cc2)c1O
inactive: SN12C renal 22.1% | UO-31 renal 33.7% | TK-10 renal 25.1% | ACHN renal 25.9%
active: SK-MEL-2 melanoma 0.0535% | A498 renal -13% | HL-60(TB) leukemia -38.8% | CCRF-CEM leukemia 7.81%

COc1ccc(/C=C\c2cc(OC)c(OC)c(OC)c2)c(NS(=O)(=O)c2ccc(C)cc2)c1O
inactive: SN12C renal 35.6% | UO-31 renal 53.4% | TK-10 renal 65.2% | ACHN renal 23.7% | CAKI-1 renal 19.8% | CCRF-CEM leukemia 21.9%
active: SK-MEL-2 melanoma -6.34% | HL-60(TB) leukemia 9.18%

O[C@H](CN1CC1)[C@@H](O)CN1CC1
inactive: SK-MEL-2 melanoma 87% | SN12C renal 41.1% | UO-31 renal 51.1% | TK-10 renal 101% | ACHN renal 24% | A498 renal 95.1% | HL-60(TB) leukemia 30.7% | CCRF-CEM leukemia 33.3%
active: CAKI-1 renal -0.578%

COC(=O)[C@@H](C)C[C@H](Cc1ccccc1)NC(=O)c1csc([C@@H](C[C@H](C(C)C)N(C)C(=O)[C@@H](NC(=O)[C@H]2CCCN2C)C2CC2)OC(C)=O)n1
active: A498 renal -0.976% | HL-60(TB) leukemia -36.8% | CCRF-CEM leukemia 6.07%
inactive: SK-MEL-2 melanoma 35.8% | SN12C renal 25.2% | UO-31 renal 48.2% | ACHN renal 20.8% | CAKI-1 renal 12.7%

N/C(=N/N=C/c1ccncc1)N[N+](=O)[O-]
inactive: SK-MEL-2 melanoma 104% | SN12C renal 95.8% | UO-31 renal 93.8% | ACHN renal 101% | CAKI-1 renal 99.2% | A498 renal 86.3% | HL-60(TB) leukemia 109% | CCRF-CEM leukemia 101%

Cc1ccc(C(=O)NCCCOc2ccc(N3C(N)=NC(N)=NC3(C)C)cc2Cl)cc1S(=O)(=O)F
inactive: SK-MEL-2 melanoma 70.1% | SN12C renal 35.2% | UO-31 renal 105% | TK-10 renal 103% | ACHN renal 110% | A498 renal 118% | HL-60(TB) leukemia 30.2% | CCRF-CEM leukemia 55.1%

COc1cc(/C=C\c2cc(OC)c(OC)c(OC)c2)cc(N/C=C\C(=O)c2cc(OC)c(OC)c(OC)c2)c1OC
inactive: SK-MEL-2 melanoma 15.9% | SN12C renal 36.9% | UO-31 renal 22.3% | TK-10 renal 55.1% | ACHN renal 28.9%
active: A498 renal -12.4% | CCRF-CEM leukemia 8.89%

CC(=O)/C=C/c1ccc2c(c1)OCO2
inactive: SK-MEL-2 melanoma 107% | SN12C renal 98.1% | UO-31 renal 100% | TK-10 renal 99.7% | ACHN renal 97.5% | A498 renal 118% | CCRF-CEM leukemia 94.1%

COc1cc(/C=C\c2cc(OC)c(OC)c(OC)c2)cc(NS(=O)(=O)c2cccc(Cl)c2)c1OC
active: CCRF-CEM leukemia 9.72%
inactive: SK-MEL-2 melanoma 23.5% | SN12C renal 27.7% | UO-31 renal 32.1% | TK-10 renal 63.3% | ACHN renal 16.4% | CAKI-1 renal 11.4%

Clc1ccc(CO/N=C(\Cn2ccnc2)c2ccc(Cl)cc2Cl)c(Cl)c1
active: EKVX NSCLC 6.63% | SN12C renal 2.12% | UO-31 renal -3% | TK-10 renal -1.82% | ACHN renal 6.26% | CAKI-1 renal 1.17% | A498 renal -5.95% | HL-60(TB) leukemia -23% | CCRF-CEM leukemia -13.1%

CC(C)CCC(=O)O[C@H]1CC[C@H]2[C@@H]3CCC4=CC(=O)CC[C@]4(C)[C@H]3CC[C@]12C
inactive: EKVX NSCLC 73.9% | SN12C renal 107% | UO-31 renal 82.1% | TK-10 renal 100% | ACHN renal 98.5% | CAKI-1 renal 88.5% | A498 renal 77.2% | HL-60(TB) leukemia 108% | CCRF-CEM leukemia 104%

CCN(CC)c1ccc2c(c1)OC(N)=C(C#N)C2c1cc(OC)c2c(c1)OCO2 (configuration not stated)
active: A498 renal -4%
inactive: EKVX NSCLC 41.7% | SN12C renal 15.1% | UO-31 renal 34.7% | TK-10 renal 59.3% | ACHN renal 21.4% | CAKI-1 renal 32.7% | HL-60(TB) leukemia 13%

CC12CCC3C(CCC4=CC(=O)CCC43CF)C1CCC2=O (configuration not stated)
inactive: EKVX NSCLC 94.8% | SN12C renal 113% | UO-31 renal 87.8% | TK-10 renal 115% | ACHN renal 120% | CAKI-1 renal 111% | A498 renal 111% | HL-60(TB) leukemia 113% | CCRF-CEM leukemia 88.2%

Cc1cc(-c2nc3cc(F)ccc3[se]2)cc(F)c1N
inactive: SK-MEL-2 melanoma 101% | UO-31 renal 55.8% | TK-10 renal 57.6% | ACHN renal 79% | A498 renal 74.8% | HL-60(TB) leukemia 87.2% | CCRF-CEM leukemia 85.2%

O=C(c1cccc(O)c1O)c1cn(Cc2ccc(F)cc2)c2cccc(O)c12
inactive: EKVX NSCLC 52.4% | SN12C renal 34% | TK-10 renal 77% | ACHN renal 21.5% | CAKI-1 renal 21.5% | A498 renal 108%
active: UO-31 renal -10.3% | HL-60(TB) leukemia -32.8% | CCRF-CEM leukemia 4.35%

ClCCN(CCCl)c1ccc(/C=N/Nc2ncnc3nc[nH]c23)cc1
inactive: EKVX NSCLC 85.1% | SN12C renal 67.2% | UO-31 renal 54.2% | TK-10 renal 113% | ACHN renal 74.8% | CAKI-1 renal 64% | A498 renal 98.4% | HL-60(TB) leukemia 92% | CCRF-CEM leukemia 42.4%

CCCCCCCC(=O)OCC(=O)[C@]1(O)Cc2c(O)c3c(c(O)c2[C@@H](OC2CC(N)C(O)C(C)O2)C1)C(=O)c1c(OC)cccc1C3=O (some centres not stated)
active: EKVX NSCLC -57.9% | SN12C renal -69.4% | UO-31 renal -83.2% | TK-10 renal -44.5% | ACHN renal -82.9% | CAKI-1 renal -47.9% | A498 renal -87.6% | HL-60(TB) leukemia -92.4% | CCRF-CEM leukemia -90.3%

CO[C@H](C(=O)O)[C@@H]1Cc2cc3cc(OC4CC(OC5CC(O)C(O)C(C)O5)C(O)C(C)O4)c(C)c(O)c3c(O)c2C(=O)[C@H]1OC1CC(OC2CC(OC3CC(C)(O)C(O)C(C)O3)C(O)C(C)O2)C(O)C(C)O1 (some centres not stated)
active: UO-31 renal 8.85% | ACHN renal 2.89% | A498 renal -55.7%
inactive: EKVX NSCLC 31.3% | SN12C renal 15.3% | TK-10 renal 24.2% | CAKI-1 renal 25.7% | HL-60(TB) leukemia 41.3% | CCRF-CEM leukemia 23.8%

O=C1OCCC1Br (configuration not stated)
inactive: SK-MEL-2 melanoma 96.5% | UO-31 renal 96.4% | TK-10 renal 104% | ACHN renal 102% | CAKI-1 renal 95% | A498 renal 101% | HL-60(TB) leukemia 78.1%

O=C(Nc1ccc(O)cc1)C(Cl)(Cl)Cl
inactive: EKVX NSCLC 98.6% | SN12C renal 95.4% | UO-31 renal 93.4% | TK-10 renal 106% | ACHN renal 104% | CAKI-1 renal 89.9% | HL-60(TB) leukemia 98.5% | CCRF-CEM leukemia 106%

CC(=O)OC1CCC2C3CCC4=C/C(=N/OC(=O)c5ccc(N(CCCl)CCCl)cc5)CCC4(C)C3CC(C)C12 (configuration not stated)
inactive: SK-MEL-2 melanoma 104% | TK-10 renal 92.6% | ACHN renal 58.1% | CAKI-1 renal 73.9% | A498 renal 63.3% | HL-60(TB) leukemia 33.7% | CCRF-CEM leukemia 14.8%
active: UO-31 renal -32%

O=C(CC1(O)C(=O)N(Cc2ccccc2)c2ccc(Cl)cc21)c1ccc(C(=O)NCC2CCC3(CC2)OOC2(CCCCC2)OO3)cc1 (configuration not stated)
active: EKVX NSCLC -71.1% | SN12C renal -58.1% | UO-31 renal -74.2% | TK-10 renal -91.5% | ACHN renal -83.9% | CAKI-1 renal -94.3% | A498 renal -91% | HL-60(TB) leukemia -62.7% | CCRF-CEM leukemia -42.7%

O=C1C2CC=CCC2C(=O)N1SC(Cl)(Cl)Cl (configuration not stated)
inactive: EKVX NSCLC 121% | SN12C renal 97.4% | TK-10 renal 115% | ACHN renal 72.3% | CAKI-1 renal 72.8% | A498 renal 139% | HL-60(TB) leukemia 46.2% | CCRF-CEM leukemia 21.6%
active: UO-31 renal 4.07%

ClCCN(CCCl)c1ccc(/C=N\N=C\c2ccc(N(CCCl)CCCl)cc2)cc1
inactive: EKVX NSCLC 47.1% | SN12C renal 36.3% | TK-10 renal 47.2% | ACHN renal 40.1% | A498 renal 75% | CCRF-CEM leukemia 25%
active: UO-31 renal -16.2% | CAKI-1 renal 7.35%

C[C@@]1(CCCCCCCCCc2ccc(O)cc2)C[C@]2(C)OC(=O)C[C@@H]2OO1
inactive: EKVX NSCLC 98.7% | SN12C renal 98.5% | UO-31 renal 16.7% | TK-10 renal 112% | ACHN renal 65.5% | CAKI-1 renal 65.1% | A498 renal 104% | HL-60(TB) leukemia 81% | CCRF-CEM leukemia 75.4%
